Holding throughout (experiment): Primary qHTS to identify gynecologic anti-cancer compounds using libraries of approved drugs and bioactive compounds (AID 1345084); note: nearly all actives have a fitted effect of over 55% in size
In general terms: In qHTS, concentration-response curves come from the screen itself.

One test deals with C33A. Particulars: Gynecologic cancer cell panel viability, ATPlite luminescence, 48 h; series mostly up to 57.5 µM. Summed up: (§1)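 Luminescence from the ATPlite ATP-monitoring reagent indicates viable cell number; lower signal means cytotoxicity. Cells received compound 16 h after seeding and were exposed for 48 h across five concentrations.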
The test system of another test is CAOV3. Particulars: Gynecologic cancer cell panel viability, ATPlite luminescence, 48 h; series mostly up to 57.5 µM. An outline of the steps: as §1
(ATP-based viability assays read luminescence as a measure of living cells.)

In the next test the test system is CASKI. Particulars: Gynecologic cancer cell panel viability, ATPlite luminescence, 48 h; series mostly up to 57.5 µM. An outline of the steps: as §1
For a further test, the system named is Es-2. Particulars: Gynecologic cancer cell panel viability, ATPlite luminescence, 48 h; series mostly up to 57.5 µM. An outline of the steps: as §1
The test system of another test is Hek293T. Particulars: Gynecologic cancer cell panel viability, ATPlite luminescence, 48 h, control line for the selectivity index; series mostly up to 57.5 µM. An outline of the steps:
as §1

The test system of the next test is JEG-3. Particulars: Gynecologic cancer cell panel viability, ATPlite luminescence, 48 h; series mostly up to 57.5 µM. Summed up: as §1
The test system of a further test is OV90. Particulars: Gynecologic cancer cell panel viability, ATPlite luminescence, 48 h; series mostly up to 57.5 µM. An outline of the steps: as §1
The test system of the next test is PA-1. Particulars: Gynecologic cancer cell panel viability, ATPlite luminescence, 48 h; series mostly up to 57.5 µM. An outline of the steps:
as §1

Another test deals with SKOV3. Particulars: Gynecologic cancer cell panel viability, ATPlite luminescence, 48 h; series mostly up to 57.5 µM. Summed up: as §1
A further test relates to Tov-21-G. Particulars: Gynecologic cancer cell panel viability, ATPlite luminescence, 48 h; series mostly up to 57.5 µM. An outline of the steps:
as §1

The test system of another test is Tov112D. Particulars: Gynecologic cancer cell panel viability, ATPlite luminescence, 48 h; series mostly up to 57.5 µM. An outline of the steps:
as §1

The next test deals with HeLa. Particulars: Gynecologic cancer cell panel viability, ATPlite luminescence, 48 h; series mostly up to 57.5 µM. Summed up:
as §1

Results filed as inconclusive are left out. Values without a mark were called inactive. Active and inactive are the calls of the source. Calls come from the whole dose curve; as a rule, active = well fitted cell-killing curve with a large enough effect; inconclusive = small, poorly fitted or top-dose-only effect, or effect the other way; inactive = flat fitted curve, though single readings scatter.
% is set by controls: 0 for no effect and ±100 for the full control effect; potency is the fitted concentration of half-maximal effect.

In the case of `CS(=O)(=O)Nc1ccc2oc3c(OC(F)F)ccc(C(=O)Nc4c(Cl)cncc4Cl)c3c2c1`, the Potency entry in the test with C33A, in the test with CAOV3, with CASKI, with Es-2, with Hek293T and with JEG-3 was “inactive” in each case. In addition, the Potency entry in the test with OV90, in the test on PA-1, with SKOV3, with Tov-21-G and with Tov112D was “inactive” in each case.

As for `CN(c1ccc(NC(=O)Nc2ccccc2)cc1)S(=O)(=O)c1cnn(-c2ccc(F)cc2)c1`, the Potency result in the test with C33A, in the test with CAOV3, with CASKI, in the test with Es-2, in the test on JEG-3 and with OV90 was “inactive” each time. The Potency entry with PA-1, in the test on Tov-21-G and with Tov112D was “inactive” in each case.

For `COc1ccc(N2CCN(C(=O)c3cc4c(s3)-c3ccccc3S(=O)(=O)C4)CC2)cc1`, the Potency result in the test on C33A, in the test on CAOV3, with CASKI, in the test on Es-2, with HeLa and with JEG-3 was “inactive” throughout. The Potency entry in the test on OV90, in the test with PA-1, with SKOV3, in the test on Tov-21-G and in the test on Tov112D was “inactive” throughout.

For `Cc1c(C2=CCN(C(=O)N(C)C(C)C)CC2)nnn1-c1cccnc1F`, the Potency entry in the test with C33A, in the test with CAOV3, with CASKI, in the test on Es-2, in the test with Hek293T and with JEG-3 was “inactive” throughout. Moreover, the Potency entry with OV90, with PA-1, in the test with SKOV3, in the test on Tov-21-G and in the test on Tov112D was “inactive” each time.

As for `CCn1c(=O)c(-c2ccc(Cl)cc2Cl)cc2cnc(Nc3ccc(N4CCNCC4)c(F)c3)nc21`, the Potency entry in the test on C33A, in the test with CAOV3, in the test on CASKI, with Es-2, with Hek293T and with JEG-3 was “inactive” throughout. The Potency result in the test with OV90, in the test on PA-1 and in the test with Tov112D was “inactive” each time.

On to `CC(C)c1cccc(C(C)C)c1NC(=O)Nc1ccc(Sc2ccc([N+](=O)[O-])cc2)cc1`, for which the Potency result with C33A, in the test on CAOV3, in the test with CASKI, in the test on Es-2, in the test with HeLa and with JEG-3 was “inactive” each time. Also, the Potency entry in the test on OV90, in the test on PA-1, in the test with SKOV3, in the test on Tov-21-G and in the test with Tov112D was “inactive” each time.

With `O=C(NCCCNc1nc(Nc2cccc(CN3CCOCC3)c2)ncc1C1CC1)C1CCC1`, the Potency entry with C33A, in the test with CASKI, in the test with Es-2, with Hek293T, in the test with JEG-3 and in the test with OV90 was “inactive” throughout. Besides, in the test on Tov112D, the Potency result was “inactive”. Further, the Potency in the test with CAOV3 was 11.2 µM (active); in the test on Tov-21-G, 15.8 µM (active).

Turning to `Fc1ccc(-c2nc(-c3c(F)cccc3F)[nH]c2-c2ccncc2)cc1`, the Potency entry in the test with C33A, in the test on CAOV3, in the test on CASKI, in the test with Es-2, in the test with Hek293T and in the test on PA-1 was “inactive” throughout. The Potency entry with Tov-21-G and in the test on Tov112D was “inactive” each time.

`C[C@@H]1CCCN1CCc1cc2cc(-c3ccc(C#N)cc3)ccc2o1`: the Potency entry in the test with C33A, in the test on CAOV3, in the test on CASKI, in the test with Es-2, with HeLa and in the test on JEG-3 was “inactive” in each case. Also, the Potency entry in the test on SKOV3, in the test on Tov-21-G and with Tov112D was “inactive” throughout.

`CN(C)C(=O)Nc1cccc(-c2ccc(N(C)C)cc2)c1`: the Potency result in the test with C33A, in the test with CAOV3, with CASKI, in the test on Es-2, in the test with HeLa and in the test on JEG-3 was “inactive” in each case. Moreover, the Potency entry in the test with OV90, in the test with PA-1, with Tov-21-G and in the test on Tov112D was “inactive” in each case.

As for `COc1nc2ccc(Br)cc2cc1[C@@H](c1ccccc1)[C@@](O)(CCN(C)C)c1cccc2ccccc12`, the Potency entry in the test with C33A, with CAOV3, with CASKI, with Es-2, with HeLa and with JEG-3 was “inactive” each time. Also, the Potency result in the test on OV90, in the test on PA-1, in the test on SKOV3, in the test with Tov-21-G and in the test on Tov112D was “inactive” throughout.

On to `Nc1nccc(-c2c(-c3ccc(F)cc3)ncn2C2CCCCC2)n1`, for which the Potency entry in the test with C33A, in the test with CAOV3, with CASKI, in the test with Es-2, in the test on HeLa and with JEG-3 was “inactive” throughout. In addition, the Potency entry in the test with SKOV3 is “inactive”.

As to `CC(=O)C1(C)CCC2C3C=C(C)C4=CC(=O)CCC4(C)C3CCC21C` (centres undefined), the Potency entry with C33A, with CAOV3, with CASKI, in the test with Es-2, in the test on JEG-3 and in the test with OV90 was “inactive” throughout. Besides, the Potency result with SKOV3, with Tov-21-G and in the test with Tov112D was “inactive” each time. The Potency in the test with HeLa is 14.1 µM (active).

Take `C=C1C(=O)O[C@@H]2[C@H]1CC[C@H](C)[C@]1(CCC(=O)O1)C2(C)O` (some centres undefined): the Potency result with C33A, in the test with CAOV3, in the test with CASKI, in the test with Es-2, with HeLa and in the test on JEG-3 was “inactive” throughout. Moreover, the Potency entry in the test with OV90, in the test with PA-1, in the test with SKOV3 and in the test with Tov112D was “inactive” in each case.

On to `CC(=O)O[C@@H]1[C@H](O[C@@H]2O[C@@H](CO)[C@H](O)[C@H]2O)[C@@H](O[C@@H]2O[C@@H](C)[C@H](O[C@@H]3OC[C@@H](O)[C@H](O)[C@H]3O)[C@@H](O)[C@H]2O)[C@H](OC(=O)[C@]23CCC(C)(C)C[C@H]2C2=CCC4[C@@]5(C)CC[C@H](O[C@@H]6O[C@H](C(=O)O)[C@@H](O)[C@H](O)[C@H]6O[C@@H]6O[C@H](CO)[C@H](O)[C@H](O)[C@H]6O)[C@@](C)(C=O)C5CC[C@@]4(C)[C@]2(C)C[C@H]3O)O[C@@H]1C` (some centres undefined), for which the activity change, negative = cytotoxicity in the test on C33A was -10.4% [at 6.55 µM]; with CAOV3, -10.3% [at 6.55 µM]; in the test on CASKI, -9.38% [at 6.55 µM]; in the test on HeLa it was 10% [at 6.55 µM]; in the test with JEG-3, 6.34% [at 6.55 µM]; in the test with SKOV3 it was 8.44% [at 6.55 µM]. Besides, the activity change, negative = cytotoxicity in the test with Tov112D was -3.22% [at 6.55 µM].

With `COc1ccccc1S(=O)(=O)Nc1ccc2c(c1)CN(C)C(=O)N2`, the Potency entry in the test on C33A, in the test on CAOV3, in the test with CASKI, in the test with Hek293T, in the test on JEG-3 and in the test with OV90 was “inactive” in each case. The Potency entry in the test with PA-1 and in the test with Tov112D was “inactive” throughout.

Consider `O=C(CNC(=O)c1cccc(C(F)(F)F)c1)N[C@@H]1CCN(Cc2ccc(Cl)cc2)C1`, for which the Potency entry with C33A, in the test with CAOV3, with CASKI, in the test with HeLa, in the test on Hek293T and with JEG-3 was “inactive” in each case. Further, the Potency entry in the test with OV90, with PA-1, in the test on Tov-21-G and with Tov112D was “inactive” in each case.

As for `CNc1nc(NCc2ccc(NS(C)(=O)=O)cc2Cl)cc(-c2ccccn2)n1`, the Potency result in the test with C33A, in the test with CAOV3, in the test with CASKI, with HeLa, in the test with JEG-3 and with PA-1 was “inactive” in each case. The Potency entry in the test with Tov-21-G is “inactive”.

`C=C1C(=O)O[C@@H]2C[C@@]3(C)C[C@@H](O)C[C@H](C)C3=C[C@H]12`: the Potency entry with C33A, in the test on CAOV3, in the test with CASKI, in the test with HeLa, in the test with Hek293T and in the test with JEG-3 was “inactive” in each case. Further, the Potency entry with OV90, with PA-1, with SKOV3 and in the test on Tov112D was “inactive” each time.

For `Cc1c(C(=O)Nc2ccc(N3CCC(N4CCOCC4)CC3)c(C#N)c2)cnn1-c1ccc(Cl)cc1`, the Potency in the test on C33A is 0.891 µM (active); in the test with JEG-3 it was 0.794 µM (active). Besides, the Potency result with CAOV3, with CASKI, in the test on HeLa, with SKOV3, in the test on Tov-21-G and in the test on Tov112D was “inactive” throughout.

As to `C[C@@H]1O[C@@H](O[C@H]2[C@H](OC(=O)[C@]34CCC(C)(C)C[C@H]3C3=CCC5[C@@]6(C)C[C@H](O)[C@H](O[C@@H]7O[C@H](C(=O)O)[C@@H](O)[C@H](O)[C@H]7O)[C@@](C)(CO)C6[C@H](O)C[C@@]5(C)[C@]3(C)C[C@H]4O)O[C@@H](CO)[C@@H]2O)[C@H](O)[C@H](O)[C@H]1O[C@@H]1OC[C@@H](O)[C@H](O[C@H]2OC[C@](O)(CO)[C@H]2O)[C@H]1O` (some centres undefined), the activity change, negative = cytotoxicity is -18.2% [at 6.55 µM] with C33A; -15.4% [at 6.55 µM] with CAOV3; -0.268% [at 6.55 µM] with CASKI; -1.36% [at 6.55 µM] in the test with HeLa; -4.09% [at 6.55 µM] in the test with Hek293T; -17.4% [at 6.55 µM] with JEG-3. The activity change, negative = cytotoxicity is -4.96% [at 6.55 µM] with OV90, -5.43% [at 6.55 µM] in the test with SKOV3, -13.8% [at 6.55 µM] with Tov-21-G and -1.13% [at 6.55 µM] in the test on Tov112D.

`CC(=O)Nc1cccc(-c2csc(Nc3cc(C)ccn3)n2)c1`: the Potency entry in the test on C33A, in the test with CAOV3, in the test on CASKI, with HeLa, in the test on JEG-3 and in the test with OV90 was “inactive” in each case. Also, the Potency result in the test on Tov-21-G and in the test with Tov112D was “inactive” throughout.

These data come from PubChem BioAssay (NCATS).
